The OligoGym collection

Biological target: PPARGC1A
Test: pooled miR-30 sensor sort-seq; sequence = guide strand
Settings: shRNA
Note: reference of the scale not given here.

Sequence | sensor-assay potency score (higher = more potent)
TTTCTAGTTGTCTAGAGTCTTG | -1.22
TTACATTTGAATATTCTTGATT | 0.253
TTGCTGTTGACAAATACTCTTC | -0.955
TAGGTAATGAAACCATAGCTGT | -0.856
TTAGACTTGAAAAATTGCTTGC | 0.583
TAGGTCTGCATAGTTAGACTTG | -0.55
TTCGTCGTCAAAAACAGCTTGA | -0.0941

Biological target: PPCS
Test: as above
Settings: shRNA

Sequence | sensor-assay potency score (higher = more potent)
TACAATAAACACAAAGGACTGT | 0.367
TAAATTTCCAAAGCCTTCCGAG | -0.661
TTGATGCTGATAAATTTCCAAA | -1.35
TTCATTGTTATCTGCAGTGGGC | -0.306
TTTTTTTGTAGTTTTCACCATC | -0.312
TCTGATAGCAATAACTTGGTTT | 0.221
TAAACACAAAGGACTGTCGTGA | 0.415
TTATCCACTATCTTCTCTTCTA | -0.111
TTCACCATCTCTAAGAGCCCTG | -0.3
TTTGGCACCATCTTCATTGTTA | 0.148
TTGTAGTTTTCACCATCTCTAA | -1.34
TTCTCTTCTATCTCTACGCCTT | -0.45

Biological target: PPEF1
Test: as above
Settings: shRNA

Sequence | sensor-assay potency score (higher = more potent)
TTATGCAAAATTTCTTTCGTGA | 0.493
TATCGAGTCCACATAATCCCAT | -1.01
TAATGCTGAAACCAAATCCTAT | -0.921
TTCATCAGCATATTCGATGGAC | -0.181
TAGTAGTTTTCTCTTGTGCTGT | -0.247
TTGTATGTGAGTGAAATTCGGC | -0.494
TTTTATTGTGCTTCGAGTCAGT | 0.317
TTGTTCATCAGCATATTCGATG | -0.664
TAGTTTTCCAACATGAAGGAAA | -0.591
TAATCTTACCAATAACAGCTTG | -0.683
TTTTCTGTGGTCTTGAAGTTGG | -0.736
TTTTCCATAGTATCCACTCTTT | -0.493

Biological target: PPIA
Test: as above
Settings: shRNA

Sequence | sensor-assay potency score (higher = more potent)
TTGCTGGTCTTGCCATTCCTGG | -1.6
TATTTCATAATCATAAACTTAA | -0.804
TAAACTTAACTCTGCAATCCAG | -0.459
TTTCACTTTGCCAAACACCACA | -0.879
TCTTCTTGCTGGTCTTGCCATT | -1.28
ATAATCATAAACTTAACTCTGC | 0.46
AAACTTAACTCTGCAATCCAGC | -0.893
TAACCAAATCCTTTCTCTCCAG | -0.631
TTAGGATGAAGTTCTCATCTTC | 0.589
